In ChEMBL document CHEMBL1961873, “Compounds: GSK PKIS; Assays: Nanosyn kinase panel” (2012) one finds inhibition data, which are given here for six molecules.

The target in assay [1] is T1, 3-phosphoinositide-dependent protein kinase 1 (Homo sapiens) (UniProt O15530).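 Further: values are mean inhibition of PDK1.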
T1 sequence (whole entry): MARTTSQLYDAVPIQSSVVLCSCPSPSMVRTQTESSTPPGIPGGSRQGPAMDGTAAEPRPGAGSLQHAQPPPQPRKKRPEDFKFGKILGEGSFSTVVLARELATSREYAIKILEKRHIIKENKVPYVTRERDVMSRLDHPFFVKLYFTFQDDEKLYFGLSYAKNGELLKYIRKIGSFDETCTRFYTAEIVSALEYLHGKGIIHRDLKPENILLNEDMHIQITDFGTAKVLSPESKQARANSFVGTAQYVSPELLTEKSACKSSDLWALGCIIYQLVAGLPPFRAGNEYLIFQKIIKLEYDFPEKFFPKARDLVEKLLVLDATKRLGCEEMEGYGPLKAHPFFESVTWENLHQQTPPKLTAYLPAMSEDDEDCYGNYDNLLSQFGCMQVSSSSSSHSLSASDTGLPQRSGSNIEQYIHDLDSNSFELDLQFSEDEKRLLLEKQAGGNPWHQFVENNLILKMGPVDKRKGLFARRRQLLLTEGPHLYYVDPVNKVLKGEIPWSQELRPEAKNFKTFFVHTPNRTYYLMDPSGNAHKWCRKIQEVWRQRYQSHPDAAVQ
The settings on record: at 0.1 µM.

Assay [2] deals with cAMP-dependent protein kinase catalytic subunit alpha (Homo sapiens) (UniProt P17612). The settings on record: at 0.1 µM.
The target is the same in assay [3]. The settings on record: at 1 µM.
The target of assay [4] is Protein kinase C alpha type (Homo sapiens) (UniProt P17252). The settings on record: at 0.1 µM.
For assay [5] the target is unchanged. The settings on record: at 1 µM.
The target of assay [6] is Protein kinase C beta type (Homo sapiens) (UniProt P05771). The settings on record: at 0.1 µM.
Assay [7] has the same target. The settings on record: at 1 µM.
The target of assay [8] is Protein kinase C eta type (Homo sapiens) (UniProt P24723). The settings on record: at 0.1 µM.
Assay [9] has the same target. The settings on record: at 1 µM.
Assay [10] concerns the target Protein kinase C gamma type (Homo sapiens) (UniProt P05129). The settings on record: at 0.1 µM.
For assay [11] the target is unchanged. The settings on record: at 1 µM.
Assay [12] concerns the target T2, Protein kinase C iota type (Homo sapiens) (UniProt P41743).
T2 sequence (whole entry): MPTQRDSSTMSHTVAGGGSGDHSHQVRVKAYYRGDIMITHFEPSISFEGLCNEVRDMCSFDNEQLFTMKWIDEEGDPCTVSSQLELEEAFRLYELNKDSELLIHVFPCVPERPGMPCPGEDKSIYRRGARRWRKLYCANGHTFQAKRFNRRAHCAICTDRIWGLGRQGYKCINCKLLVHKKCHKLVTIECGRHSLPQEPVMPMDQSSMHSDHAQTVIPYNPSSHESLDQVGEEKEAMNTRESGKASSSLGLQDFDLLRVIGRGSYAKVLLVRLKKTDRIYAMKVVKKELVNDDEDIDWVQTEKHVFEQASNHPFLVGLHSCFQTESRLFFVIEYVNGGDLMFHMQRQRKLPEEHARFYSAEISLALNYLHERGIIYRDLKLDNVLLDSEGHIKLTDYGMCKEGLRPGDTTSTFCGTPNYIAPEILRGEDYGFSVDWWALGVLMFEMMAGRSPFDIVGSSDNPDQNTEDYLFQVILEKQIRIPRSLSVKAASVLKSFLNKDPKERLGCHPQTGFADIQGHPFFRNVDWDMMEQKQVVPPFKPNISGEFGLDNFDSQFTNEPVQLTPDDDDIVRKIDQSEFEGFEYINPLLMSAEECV
The settings on record: at 0.1 µM.

The target in assay [13] is T2, Protein kinase C iota type (Homo sapiens). The settings on record: at 1 µM.
In assay [14] the target is Protein kinase C theta type (Homo sapiens) (UniProt Q04759). The settings on record: at 0.1 µM.
For assay [15] the target is unchanged. The settings on record: at 1 µM.
Assay [16] addresses Protein kinase C beta type (Homo sapiens) (UniProt P05771). The settings on record: at 0.1 µM. This is another data set of the same source.
For assay [17] the target is unchanged. The settings on record: at 1 µM. The source holds these as a separate data set.
Assay [18] concerns the target T3, Serine/threonine-protein kinase D1 (Homo sapiens) (UniProt Q15139).
T3 sequence (whole entry): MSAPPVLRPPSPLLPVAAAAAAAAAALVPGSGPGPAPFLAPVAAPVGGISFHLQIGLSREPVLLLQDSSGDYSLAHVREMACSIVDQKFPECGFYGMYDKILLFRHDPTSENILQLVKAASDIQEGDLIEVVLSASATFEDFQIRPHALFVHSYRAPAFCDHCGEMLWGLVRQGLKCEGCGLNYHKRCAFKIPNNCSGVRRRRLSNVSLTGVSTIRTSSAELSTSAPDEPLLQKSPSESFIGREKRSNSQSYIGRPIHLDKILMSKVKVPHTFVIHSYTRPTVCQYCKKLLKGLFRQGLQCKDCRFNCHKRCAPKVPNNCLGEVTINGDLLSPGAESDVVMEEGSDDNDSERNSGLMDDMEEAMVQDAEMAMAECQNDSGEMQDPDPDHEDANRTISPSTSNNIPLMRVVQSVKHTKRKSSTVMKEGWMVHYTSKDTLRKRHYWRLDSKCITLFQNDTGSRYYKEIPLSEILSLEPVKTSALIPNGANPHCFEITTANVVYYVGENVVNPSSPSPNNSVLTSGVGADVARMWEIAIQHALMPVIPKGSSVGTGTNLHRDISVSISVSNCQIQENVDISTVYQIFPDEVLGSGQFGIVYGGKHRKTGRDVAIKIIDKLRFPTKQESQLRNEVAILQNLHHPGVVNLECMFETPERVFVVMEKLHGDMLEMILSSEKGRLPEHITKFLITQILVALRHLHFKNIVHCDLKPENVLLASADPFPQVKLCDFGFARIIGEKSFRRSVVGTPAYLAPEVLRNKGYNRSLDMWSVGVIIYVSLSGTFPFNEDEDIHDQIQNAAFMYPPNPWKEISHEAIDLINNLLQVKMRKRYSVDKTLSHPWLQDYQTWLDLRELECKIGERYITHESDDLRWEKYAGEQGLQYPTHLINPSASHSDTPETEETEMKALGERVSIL
The settings on record: at 0.1 µM.

Assay [19] addresses T3, Serine/threonine-protein kinase D1 (Homo sapiens). The settings on record: at 1 µM.
Assay [20] has as its target T4, Serine/threonine-protein kinase D2 (Homo sapiens) (UniProt Q9BZL6).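 Further: reported percent inhibition values are means, part of the GSK PKIS kinase panel screen.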
T4 sequence (whole entry): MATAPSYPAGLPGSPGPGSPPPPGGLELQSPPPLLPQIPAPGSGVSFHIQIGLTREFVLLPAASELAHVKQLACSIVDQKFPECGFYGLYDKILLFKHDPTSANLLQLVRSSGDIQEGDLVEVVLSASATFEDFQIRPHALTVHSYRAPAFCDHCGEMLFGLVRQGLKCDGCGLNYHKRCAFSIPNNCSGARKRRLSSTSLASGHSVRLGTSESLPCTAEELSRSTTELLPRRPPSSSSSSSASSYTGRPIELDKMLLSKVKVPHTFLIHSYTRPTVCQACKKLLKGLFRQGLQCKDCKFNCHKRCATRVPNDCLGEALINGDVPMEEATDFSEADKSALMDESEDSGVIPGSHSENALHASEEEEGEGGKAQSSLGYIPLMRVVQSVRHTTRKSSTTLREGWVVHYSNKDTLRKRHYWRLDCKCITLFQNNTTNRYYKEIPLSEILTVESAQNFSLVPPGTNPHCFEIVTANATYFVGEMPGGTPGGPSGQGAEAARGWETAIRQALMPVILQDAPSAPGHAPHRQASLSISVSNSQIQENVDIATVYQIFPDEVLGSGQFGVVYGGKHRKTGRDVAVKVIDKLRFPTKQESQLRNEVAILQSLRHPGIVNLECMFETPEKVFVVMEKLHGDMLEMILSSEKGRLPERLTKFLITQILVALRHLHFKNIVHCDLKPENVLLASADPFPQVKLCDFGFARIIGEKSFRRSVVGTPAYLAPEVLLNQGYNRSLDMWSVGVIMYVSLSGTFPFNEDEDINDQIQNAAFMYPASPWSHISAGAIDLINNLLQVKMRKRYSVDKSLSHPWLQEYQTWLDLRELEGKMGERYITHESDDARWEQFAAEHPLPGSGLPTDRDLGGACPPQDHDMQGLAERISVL
The settings on record: at 0.1 µM.

Protein kinase C theta type (Homo sapiens), sequence (Q04759 whole entry, looked up): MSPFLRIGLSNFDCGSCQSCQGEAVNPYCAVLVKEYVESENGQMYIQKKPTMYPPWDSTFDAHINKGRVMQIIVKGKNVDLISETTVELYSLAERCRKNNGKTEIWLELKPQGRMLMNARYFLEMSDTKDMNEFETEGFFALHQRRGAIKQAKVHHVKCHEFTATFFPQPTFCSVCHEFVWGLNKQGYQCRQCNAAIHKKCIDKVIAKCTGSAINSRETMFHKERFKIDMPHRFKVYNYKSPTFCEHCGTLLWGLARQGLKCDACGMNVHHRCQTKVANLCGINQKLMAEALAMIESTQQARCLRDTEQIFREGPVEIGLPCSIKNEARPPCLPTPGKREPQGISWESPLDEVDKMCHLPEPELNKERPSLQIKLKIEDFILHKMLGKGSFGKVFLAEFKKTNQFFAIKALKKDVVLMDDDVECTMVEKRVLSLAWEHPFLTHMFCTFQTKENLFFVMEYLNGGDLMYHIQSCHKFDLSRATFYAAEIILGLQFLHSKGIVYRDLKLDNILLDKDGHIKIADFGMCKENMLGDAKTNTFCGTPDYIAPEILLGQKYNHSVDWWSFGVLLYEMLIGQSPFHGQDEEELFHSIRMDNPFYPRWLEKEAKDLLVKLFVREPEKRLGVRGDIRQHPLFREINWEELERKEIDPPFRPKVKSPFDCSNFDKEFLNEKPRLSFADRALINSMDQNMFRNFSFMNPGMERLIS
Protein kinase C beta type (Homo sapiens), sequence (P05771 2-671 limits assumed): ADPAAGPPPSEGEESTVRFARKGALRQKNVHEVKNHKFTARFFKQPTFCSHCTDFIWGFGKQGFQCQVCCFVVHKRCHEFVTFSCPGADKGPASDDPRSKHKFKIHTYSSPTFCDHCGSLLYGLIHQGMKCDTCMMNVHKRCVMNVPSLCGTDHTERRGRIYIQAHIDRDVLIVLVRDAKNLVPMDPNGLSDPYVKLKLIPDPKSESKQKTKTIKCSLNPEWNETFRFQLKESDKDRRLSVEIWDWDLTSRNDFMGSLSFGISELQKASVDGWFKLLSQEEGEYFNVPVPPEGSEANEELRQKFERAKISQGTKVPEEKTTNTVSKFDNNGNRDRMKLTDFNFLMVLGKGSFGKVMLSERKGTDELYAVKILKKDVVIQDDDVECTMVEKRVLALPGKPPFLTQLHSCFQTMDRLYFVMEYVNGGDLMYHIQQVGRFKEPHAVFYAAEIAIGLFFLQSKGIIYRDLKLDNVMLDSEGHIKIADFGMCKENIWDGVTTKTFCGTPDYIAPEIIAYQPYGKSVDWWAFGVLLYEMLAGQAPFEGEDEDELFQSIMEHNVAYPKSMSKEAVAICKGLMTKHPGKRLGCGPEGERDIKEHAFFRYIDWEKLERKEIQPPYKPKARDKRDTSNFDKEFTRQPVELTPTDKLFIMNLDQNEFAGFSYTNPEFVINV
Protein kinase C eta type (Homo sapiens), sequence (P24723 whole entry): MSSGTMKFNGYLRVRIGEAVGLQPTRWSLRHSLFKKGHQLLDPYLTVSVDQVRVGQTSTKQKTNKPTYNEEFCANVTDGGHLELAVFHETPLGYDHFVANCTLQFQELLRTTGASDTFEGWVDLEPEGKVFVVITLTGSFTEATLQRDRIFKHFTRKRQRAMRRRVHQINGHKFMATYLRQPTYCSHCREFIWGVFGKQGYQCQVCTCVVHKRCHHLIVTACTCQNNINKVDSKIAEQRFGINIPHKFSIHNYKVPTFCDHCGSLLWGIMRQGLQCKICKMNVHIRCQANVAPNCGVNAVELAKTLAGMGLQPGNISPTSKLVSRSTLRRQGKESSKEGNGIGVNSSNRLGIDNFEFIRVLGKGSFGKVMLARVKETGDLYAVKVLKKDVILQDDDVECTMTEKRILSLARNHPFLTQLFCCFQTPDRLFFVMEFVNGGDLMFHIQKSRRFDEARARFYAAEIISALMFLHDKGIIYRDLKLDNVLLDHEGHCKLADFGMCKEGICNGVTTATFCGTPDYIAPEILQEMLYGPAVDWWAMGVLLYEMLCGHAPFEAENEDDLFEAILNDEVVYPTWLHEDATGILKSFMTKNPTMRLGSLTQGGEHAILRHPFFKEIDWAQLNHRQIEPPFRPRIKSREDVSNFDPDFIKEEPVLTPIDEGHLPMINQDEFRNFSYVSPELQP

A word on the inhibition: it is the change of the read-out against control, counted positive when it falls. Regarding `CS(=O)(=O)CCN(CC#N)Cc1ccc(-c2ccc3ncnc(Nc4ccc(OCc5cccc(F)c5)c(Cl)c4)c3c2)o1`, the inhibition in [1] is 0.12%; in assay [2], -3.08%; in assay [3], -3.11%; in [4] it was -3.93%; in assay [5] it was -3.34%; in assay [6], -0.34%. Moreover, the inhibition in [7] is -1.95%; in assay [8], 2.38%; in assay [9] it was 1.49%; in [10] it was -0.22%; in assay [11], -0.45%; in assay [12], 1.19%. The inhibition is 0.81% in [13]; 0.98% in assay [14]; 0.92% in assay [15]; 0.59% in assay [16]; 0.66% in assay [17]; -2.21% in [18]. Moreover, the values for the inhibition in assay [19] and in assay [20] were -3.04% and -2.89%, respectively.
As to `CCn1c(-c2nonc2N)nc2ccncc21`, the inhibition in [1] was 2.45%; in [2], 0.35%; in assay [3], 1.02%; in assay [4], 0.39%; in assay [5], 0.41%; in [6] it was -0.82%. The inhibition in [7] is 1.95%; in assay [8], 1.11%; in assay [9], 5.32%; in assay [10], -2.41%; in assay [11], 4.26%; in assay [12], 0.76%. The inhibition in assay [13] is 1.92%; in assay [14], -0.28%; in assay [15], 0%; in [16], -0.19%; in assay [17], 0.57%; in assay [18], 1.02%. Also, the figures for the inhibition in assay [19] and in [20] were 3.26% and 1.34%, respectively.
For the molecule `CN(C)c1cc2c(Nc3ccc4nc(Cc5ccccc5)[nH]c4c3)ncnc2cn1`, the inhibition in assay [1] was 4.68%; in assay [2], 3.66%; in assay [3], 2.62%; in assay [4], 1.27%; in assay [5] it was 2.33%; in assay [6], -1.06%. Besides, the inhibition in assay [7] was 2.6%; in assay [8] it was 3.25%; in assay [9], 3.62%; in assay [10], 3.66%; in assay [11], 4.36%; in assay [12], 2.13%. The inhibition in assay [13] turned out to be 2.77%; in assay [14] it was 2.25%; in assay [15] it was 4.22%; in assay [16] it was 1.18%; in assay [17], 3.96%; in assay [18] it was 4.29%. Besides, the inhibition was 6.67% in assay [19] and 5.21% in [20].
In the case of `c1cnn2ncc(-c3ccnc(Nc4ccc5c(c4)OCCO5)n3)c2c1`, the inhibition came to 4.84% in assay [1]; 1.74% in [2]; 7.09% in [3]; 2.47% in assay [4]; 20.4% in [5]; 1.95% in assay [6]. Besides, the inhibition in assay [7] was 4.36%; in assay [8], 4.51%; in [9], 8.26%; in assay [10], 1.93%; in [11], 9.81%; in assay [12] it was 2.88%. The inhibition in [13] came to 1.82%; in [14] it was 2.63%; in assay [15], 5.92%; in assay [16], 0.79%; in assay [17] it was 5.22%; in assay [18], 6.99%. Further, the inhibition is 45.1% in assay [19] and 5.55% in [20].
Take `Cc1nnc(-c2ccc(C)c(-c3ccc(C(=O)Nc4cccc(C#N)c4)cc3)c2)o1`: the inhibition is 0.99% in assay [1]; 2.18% in assay [2]; 1.76% in assay [3]; 0.5% in [4]; 0.89% in assay [5]; -0.92% in assay [6]. For the same molecule, the inhibition in [7] was 2.05%; in [8] it was 0.8%; in assay [9], 3.76%; in assay [10], 1.49%; in assay [11], 5.13%; in assay [12] it was -0.73%. Moreover, the inhibition is -1.05% in assay [13]; 1% in assay [14]; 1.47% in assay [15]; 1.09% in assay [16]; 1.38% in assay [17]; 4.29% in assay [18]. Further, the inhibition in assay [19] is 4.48%; in [20], 2.17%.
As for `Cc1ccc(C(=O)NC2CCCCC2)cc1-c1ccc(C(=O)NCC2CC2)cc1`, the inhibition stood at 3.8% in assay [1]; 3.21% in assay [2]; 1.86% in [3]; 0.96% in [4]; 2.17% in assay [5]; 1.17% in [6]. Also, the inhibition in assay [7] was 1.93%; in [8], 3.2%; in assay [9], -0.62%; in [10], 3.68%; in [11], 3.86%; in [12] it was 0.11%. For the same molecule, the inhibition stood at 2.97% in assay [13]; 1.39% in assay [14]; 0.58% in assay [15]; 1.11% in assay [16]; 3.12% in assay [17]; 1.97% in assay [18]. Moreover, the values for the inhibition in assay [19] and in assay [20] were 2.69% and 1.98%, respectively.
